Values joined by “and” are separate entries in the source; they are usually repeats but may differ in a detail not shown here. Identical values can stand only once. Compounds without any hit were thinned out: in the full panel of roughly 83,000, 20% have a hit.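 Percent growth is the endpoint: 0 to 100 indicates growth inhibition (40 means 60% inhibition), 0 means no net growth, and negative values indicate cell death.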 Values without a mark were called inactive. Active and inactive are the calls of the source. How the source made its calls: active means growth percent below 10; inactive means the rest.
Each compound was assayed on MDA-MB-468 breast (assay: NCI-60 one-dose screen, 48 h (100 = growth as untreated, 0 = no growth, -100 = all killed)). Conditions: 10 µM unless noted.

| Structure (SMILES) | growth |
| --- | --- |
| COc1ncc(-c2ccc3ncnc(Nc4cccc(Cl)c4)c3c2)cc1NS(C)(=O)=O | -43.3% (active) |
| CCC(CC)(N(CC(=O)O)CC(=O)O)C(CC)(CC)N(CC(=O)O)CC(=O)O | 127% |
| CCCC(=O)OCC(COC(=O)CCC)OC(=O)CCC | 89% |
| CC(C)CCN(CCCNc1c2c(nc3cc(Cl)ccc13)CCCC2)CCC(C)C | 22.6% |
| O=C1Nc2ccc(Cl)cc2/C1=C\c1c(-c2ccc(F)cc2)nc2ccccn12 | -13.6% (active) |
| COc1ccc(C/C(C)=C(\c2ccc(O)cc2)c2ccc(OCCCN(C)C)cc2)cc1 | 86.8% |
| C/C(=C(/c1ccc(O)cc1)c1ccc(OCCN2CCCCCC2)cc1)c1ccccc1 | 31.8% |
| CC/C=C\CCC/C=C1/C(=O)C=C[C@@H]1C/C=C\CCCC(=O)O | 76.1% |
| Nc1ccccc1SC1CC(=O)N(c2cccc3ccccc23)C1=O (stereo not given) | 87% |
| O=C(/C=C/c1ccccc1)c1cccc(O)c1 | 111% and 90.2% |
| CCN(c1ccccc1)S(=O)(=O)c1cc([N+](=O)[O-])ccc1Cl | -4.6% (active) |
| Clc1nc(Cl)c2ncn(-c3ccccc3)c2n1 | 3.71% (active) |
| CCOC(=O)C1=C(C)Nc2nc3ccccc3n2C1c1ccccc1 (stereo not given) | 85.6% |
| COC(=O)C1=Nc2ccc(F)cc2/C1=C/c1sc(=S)[nH]c1O | 13.4% |
| CCN(CC)CCOCC[C@H]1CC[C@H]2[C@@H]3[C@H](C)Cc4cc(OS(N)(=O)=O)ccc4[C@H]3CC[C@]12C | -87.2% (active) |
| CCCCn1c(=O)[nH]c2c(c1=O)C(c1ccc(Cl)cc1)c1c([nH]c(=O)n(CCCC)c1=O)N2 | 108% |
| C=C(C)[C@@H]1C[C@@H]2Cc3cc(Cl)ccc3N1O2 | 96% |
| Cc1cc2c(-c3nc4ccccn4c3NC3CCCCC3)c(O)c(O)cc2c(O)c1-c1c(C)cc2c(-c3nc4ccccn4c3NC3CCCCC3)c(O)c(O)cc2c1O | 13.9% |
| CCOC(=O)CNC(=O)Nc1ccc(Oc2ccc(NC(=O)NCC(=O)OCC)cc2)cc1 | 99.5% |
| O=C(/C=C/c1cccc(Nc2ccnc3cc(Cl)ccc23)c1)c1ccc(Cl)cc1 | 27.6% |

| Structure (SMILES) | growth |
| --- | --- |
| CN1CCN(c2nc(-c3csc(-c4ccccc4)n3)cc3ccccc23)CC1 | -71.9% (active) |
| Cc1csc(/N=C(N)/N=C(\N)c2cccs2)n1 | 120% |
| CCCCC(CC#N)(CCC)CCC | 112% |
| COc1ccc(C2C(C#N)=C(N)Oc3c2sc2c(Br)cccc32)cc1 (stereo not given) | 3.82% (active) |
| CCNC(=O)Oc1ccc[nH]c1=O | 86.9% |
| Nc1nc2ccc(-c3nc4ccc5[nH]ncc5c4c4c3CCC4)cc2s1 | -5.96% (active) |
| NC(=O)NN=C(C1CC1)C1CC1 | 119% |
| COc1ccc(/C=C/C(=O)c2ccc(NC(=O)CSc3nnc(-c4ccc(OC)c(OC)c4)n3-c3ccccc3)cc2)cc1 | 60.2% |
| COc1cc(/C=N/n2cnc3oc(-c4ccccc4)cc3c2=N)cc(CN2CCCCC2)c1O | -35.8% (active) |
| CCOC(=O)c1c(C)nc2c(c1N)C(=O)C(=O)N2Cc1ccc(OC)cc1 | 95% |
| COc1ccc(C/C(C)=C(/c2ccc(OCCN3CCCC3)cc2)c2ccc(OC(=O)NCc3ccccc3)cc2)cc1 | 78.9% |
| CC(=O)OC[C@]12CC[C@@H](C(=O)CBr)[C@@H]1[C@H]1CC[C@@H]3[C@@]4(C)CCCNC(C)(C)[C@@H]4CC[C@@]3(C)[C@]1(C)CC2 | -67.7% [100 µM] (active) |
| CNC(=O)c1cc(Oc2ccc(NC(=O)Nc3ccc(Cl)c(OC(F)(F)F)c3)c(F)c2)ccn1 | 14.7% |
| C#Cc1cccc(NC(=O)Nc2cccc(N=C=S)c2)c1 | 106% [8.25 µM] |
| Oc1ccc2ccccc2c1CN1CCOCC1 | 123% |
| C=CCNC(=O)c1ccc(OC)cc1 | 124% |
| NC1=CC(=O)c2ccccc2C1=O | 96.2% |
| C=C1CCC[C@]2(C)CCC[C@H](C)[C@@H](OC(C)=O)[C@@H]3OC(=O)C(=C)[C@@H]3C[C@H]1O2 | 31.8% |
| COC(=O)CCCCCn1c2ccccc2c2c3c(c4c5ccccc5[nH]c4c21)C(=O)N(O)C3=O | 45.3% |
| C[C@@H]1C(=O)N(C[C@@H](Cc2ccccc2)NC(=O)OCc2ccccc2)[C@]1(Cc1ccccc1)C(=O)OCc1ccccc1 | 26.1% |

From PubChem BioAssay (NCI)
